Experimental findings from PubChem BioAssay (EPA / NIEHS) are described below.

The structures appear in SMILES notation. The source made the active and inactive calls. How the source made its calls: active means hit-call score of the fitted dose curve at least 0.9, where 1 is the maximum; inactive means score below 0.9.

Read-out in assay [1]: Transforming growth factor beta 1 (TGFb1), TGFB1 (gene 7040)
Description: BSK_KF3CT_TGFb1: BioMAP Diversity Plus: KF3CT Assay for Transforming growth factor beta 1 (TGFb1) Biomarker Activity (AID 2283072). As to conditions: primary human keratinocytes with fibroblasts; actives raise or lower the signal. In short, it runs like this: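 ELISA quantifies TGF-b1 at 24 h post-dose in a primary human skin co-culture of keratinocytes and fibroblasts, with gain or loss judged against DMSO. Parallel SRB total-protein staining flags overt cytotoxicity.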

Read-out in assay [2]: Matrix Metallopeptidase 9 (MMP9), MMP9 (gene 4318)
The assay is described as follows: BSK_KF3CT_MMP9: BioMAP Diversity Plus: KF3CT Assay for Matrix Metallopeptidase 9 (MMP9) Biomarker Activity (AID 2283074).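 On AC50: MMP9 protein level quantified by ELISA in the co-culture.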 The settings on record: primary human keratinocytes with fibroblasts; actives raise or lower the signal. The method, boiled down: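 ELISA read-out of MMP-9 at 24 h post-dosing in a co-culture of human skin keratinocytes and foreskin fibroblasts. Gain or loss of signal was fitted in both directions against DMSO.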

Read-out in assay [3]: urokinase plasminogen activator (uPA), PLAU (gene 5328)
Description: BSK_KF3CT_uPA: BioMAP Diversity Plus: KF3CT Assay for urokinase plasminogen activator (uPA) Biomarker Activity (AID 2283075). The settings on record: primary human keratinocytes with fibroblasts; actives raise or lower the signal. In short, it runs like this:
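Skin co-culture (keratinocytes + foreskin fibroblasts), human primary; 24 h post-dose; uPA by ELISA; gain/loss fit vs DMSO baseline.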

Read-out in assay [4]: CD40, CD40 (gene 958)
Description: BSK_LPS_CD40: BioMAP Diversity Plus: LPS Assay for CD40 Biomarker Activity (AID 2283076). The settings on record: primary human HUVEC with PBMC; actives raise or lower the signal. In short, it runs like this: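 Primary human umbilical vein endothelial cells co-cultured with peripheral blood mononuclear cells, LPS-stimulated, were dosed with chemical and read 24 h later. CD40 levels were measured by ELISA and fitted bidirectionally against DMSO as negative control and baseline.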

Read-out in assay [5]: E-selectin (Homo sapiens) (UniProt P16581)
The assay is described as follows: BSK_LPS_Eselectin: BioMAP Diversity Plus: LPS Assay for Eselectin Biomarker Activity (AID 2283077). As to conditions: primary human HUVEC with PBMC; actives raise or lower the signal. The method, boiled down: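 Human umbilical vein endothelial cells co-cultured with peripheral blood mononuclear cells under LPS stimulation; E-selectin measured by ELISA 24 h after chemical dosing. Activity fitted bidirectionally against DMSO as negative control and baseline.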

Read-out in assay [6]: Interleukin-8 (IL8), CXCL8 (gene 3576)
Description: BSK_LPS_IL8: BioMAP Diversity Plus: LPS Assay for Interleukin-8 (IL8) Biomarker Activity (AID 2283078). The settings on record: primary human HUVEC with PBMC; actives raise or lower the signal. In short, it runs like this: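 Human umbilical vein endothelial cells co-cultured with PBMC were stimulated with LPS; IL-8 levels were measured by ELISA 24 h after chemical dosing. Activity was fitted bidirectionally against DMSO as negative control and baseline.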

A short description of assay [7]: BSK_LPS_SRB: Viability Assessment in the BioMAP Diversity Plus: LPS Assay (AID 2283079).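 Further: total protein by sulforhodamine B absorbance as a cytotoxicity measure; measured one day after compound addition.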 The settings on record: primary human HUVEC with PBMC. In short, it runs like this:
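Human umbilical vein endothelial cells co-cultured with PBMC (LPS system) were dosed for 24 h. Total protein was stained with 0.1% sulforhodamine B after 10% TCA fixation, read at 560 nm, and fitted bidirectionally against DMSO baseline.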

Read-out in assay [8]: Interleukin-1 alpha (IL1a), IL1A (gene 3552)
The assay is described as follows: BSK_LPS_IL1a: BioMAP Diversity Plus: LPS Assay for Interleukin-1 alpha (IL1a) Biomarker Activity (AID 2283080). As to conditions: primary human HUVEC with PBMC; actives raise or lower the signal. In short, it runs like this:
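Human umbilical vein endothelial cells co-cultured with peripheral blood mononuclear cells were LPS-stimulated and exposed to test chemicals for 24 h. IL-1 alpha was quantified by ELISA, with bidirectional curve fitting against DMSO as the negative control and baseline.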

Read-out in assay [9]: Monocyte Chemoattractant Protein-1 (MCP1), CCL2 (gene 6347)
Description: BSK_LPS_MCP1: BioMAP Diversity Plus: LPS Assay for Monocyte Chemoattractant Protein-1 (MCP1) Biomarker Activity (AID 2283081).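 On AC50: co-culture stimulated with LPS; secreted MCP-1 protein quantified by ELISA in culture supernatant.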 The settings on record: primary human HUVEC with PBMC; actives raise or lower the signal. The method, boiled down:
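HUVEC plus PBMC co-culture (human primary cells, LPS system) exposed to test chemical for 24 h; MCP-1 measured by ELISA. Bidirectional curve fitting against DMSO baseline; parallel SRB total-protein staining flags overt cytotoxicity.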

The nature of assay [10]: BSK_LPS_PGE2: BioMAP Diversity Plus: LPS Assay for Prostaglandin E2 (PGE2) Biomarker Activity (AID 2283082).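 On AC50: secreted prostaglandin E2 measured by ELISA in LPS-stimulated co-culture.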 As to conditions: primary human HUVEC with PBMC; actives raise or lower the signal. The method, boiled down:
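PGE2 release measured by ELISA in an LPS-activated co-culture of human umbilical vein endothelial cells and peripheral blood mononuclear cells, read at 24 h post-dosing. DMSO served as baseline for bidirectional curve fitting.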

Read-out in assay [11]: Macrophage colony-stimulating factor (MCSF), CSF1 (gene 1435)
Description: BSK_LPS_MCSF: BioMAP Diversity Plus: LPS Assay for Macrophage colony-stimulating factor (MCSF) Biomarker Activity (AID 2283083). As to conditions: primary human HUVEC with PBMC; actives raise or lower the signal. The method, boiled down:
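Human umbilical vein endothelial cells co-cultured with peripheral blood mononuclear cells were exposed to compound for 24 h. M-CSF levels were measured by ELISA, and bidirectional curve fitting used DMSO as the negative control and baseline.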

Read-out in assay [12]: Tissue Factor, F3 (gene 2152)
The assay is described as follows: BSK_LPS_TissueFactor: BioMAP Diversity Plus: LPS Assay for Tissue Factor Biomarker Activity (AID 2283084). The settings on record: primary human HUVEC with PBMC; actives raise or lower the signal. The method, boiled down:
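Human umbilical vein endothelial cells co-cultured with peripheral blood mononuclear cells were dosed and stimulated with LPS. Cell-surface CD142 was quantified by ELISA at 24 h. Activity was fitted bidirectionally against DMSO baseline.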

Read-out in assay [13]: Tumor necrosis factor (Homo sapiens) (UniProt P01375)
The assay is described as follows: BSK_LPS_TNFa: BioMAP Diversity Plus: LPS Assay for Tumour Necrosis Factor alpha (TNFa) Biomarker Activity (AID 2283085).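 On AC50: TNFa protein level quantified by ELISA in the co-culture.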 As to conditions: primary human HUVEC with PBMC; actives raise or lower the signal. The method, boiled down: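 TNFa was quantified by ELISA in LPS-activated co-cultures of human endothelial cells and PBMC, 24 h post-dosing. Both increases and decreases versus DMSO were fitted.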

Read-out in assay [14]: Vascular cell adhesion molecule 1 (VCAM1), VCAM1 (gene 7412)
Description: BSK_LPS_VCAM1: BioMAP Diversity Plus: LPS Assay for Vascular cell adhesion molecule 1 (VCAM1) Biomarker Activity (AID 2283086). The settings on record: primary human HUVEC with PBMC; actives raise or lower the signal. In short, it runs like this:
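VCAM-1 quantified by ELISA in an LPS-activated co-culture of human endothelial cells and peripheral blood mononuclear cells, read 24 h post-treatment. Fitted in both directions versus DMSO; parallel SRB staining flags overt cytotoxicity.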

Read-out in assay [15]: CD40, CD40 (gene 958)
Description: BSK_SAg_CD40: BioMAP Diversity Plus: SAg Assay for CD40 Biomarker Activity (AID 2283088). The settings on record: primary human HUVEC with PBMC; actives raise or lower the signal. In short, it runs like this:
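Human umbilical vein endothelial cells co-cultured with PBMC; CD40 levels measured by ELISA with fluorescence read-out 24 h after chemical dosing. Gain or loss of signal fitted bidirectionally against DMSO baseline.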

Read-out in the next assay: CD69, CD69 (gene 969)
Description: BSK_SAg_CD69: BioMAP Diversity Plus: SAg Assay for CD69 Biomarker Activity (AID 2283089).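 Further: cell surface CD69 protein quantified by ELISA with fluorescence detection.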 The settings on record: primary human HUVEC with PBMC; actives raise or lower the signal. The method, boiled down: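 Primary human vascular co-culture (umbilical vein endothelium with peripheral blood mononuclear cells) exposed to test chemical for 24 h. CD69 levels quantified by fluorescence ELISA; DMSO served as negative control for bidirectional fitting.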

Read-out in assay [16]: Monocyte Chemoattractant Protein-1 (MCP1), CCL2 (gene 6347)
Description: BSK_SAg_MCP1: BioMAP Diversity Plus: SAg Assay for Monocyte Chemoattractant Protein-1 (MCP1) Biomarker Activity (AID 2283090). As to conditions: primary human HUVEC with PBMC; actives raise or lower the signal. The method, boiled down: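 Values derive from bidirectional fitting of ELISA-measured MCP1 against DMSO controls. Readings were taken 24 h after dosing human vascular endothelial cells co-cultured with peripheral blood mononuclear cells under superantigen stimulation.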

Read-out in assay [17]: E-selectin (Homo sapiens) (UniProt P16581)
Description: BSK_SAg_Eselectin: BioMAP Diversity Plus: SAg Assay for Eselectin Biomarker Activity (AID 2283091). The settings on record: primary human HUVEC with PBMC; actives raise or lower the signal. The method, boiled down:
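HUVEC co-cultured with PBMC, compound dosed then read at 24 h; E-selectin measured by ELISA. Activity fitted bidirectionally against DMSO as negative control and baseline.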

Read-out in the next assay: CD38, CD38 (gene 952)
The assay is described as follows: BSK_SAg_CD38: BioMAP Diversity Plus: SAg Assay for CD38 Biomarker Activity (AID 2283087). As to conditions: primary human HUVEC with PBMC; actives raise or lower the signal. The method, boiled down:
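CD38 quantified by ELISA (fluorescence) in a superantigen-activated endothelial cell–PBMC co-culture at 24 h post-dose. Activity fitted in both directions relative to DMSO; parallel SRB and Alamar Blue cytotoxicity read-outs.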

E-selectin (Homo sapiens), sequence (P16581 whole entry, looked up): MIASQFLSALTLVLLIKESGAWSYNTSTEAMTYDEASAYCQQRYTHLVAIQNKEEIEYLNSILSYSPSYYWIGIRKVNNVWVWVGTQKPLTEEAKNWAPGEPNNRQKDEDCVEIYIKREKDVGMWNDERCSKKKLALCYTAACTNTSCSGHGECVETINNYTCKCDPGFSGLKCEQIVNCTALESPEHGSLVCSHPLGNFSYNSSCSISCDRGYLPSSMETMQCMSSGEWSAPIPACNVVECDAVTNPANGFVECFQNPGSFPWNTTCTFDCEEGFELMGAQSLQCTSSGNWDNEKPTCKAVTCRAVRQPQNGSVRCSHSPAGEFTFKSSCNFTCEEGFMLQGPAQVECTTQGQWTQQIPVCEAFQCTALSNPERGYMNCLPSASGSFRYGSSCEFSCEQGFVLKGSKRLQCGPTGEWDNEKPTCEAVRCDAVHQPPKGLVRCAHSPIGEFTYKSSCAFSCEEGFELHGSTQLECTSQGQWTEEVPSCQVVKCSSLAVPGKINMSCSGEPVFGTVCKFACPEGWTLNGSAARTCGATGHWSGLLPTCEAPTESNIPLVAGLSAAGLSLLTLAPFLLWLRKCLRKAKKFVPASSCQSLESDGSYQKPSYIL
Tumor necrosis factor (Homo sapiens), sequence (P01375 whole entry, looked up): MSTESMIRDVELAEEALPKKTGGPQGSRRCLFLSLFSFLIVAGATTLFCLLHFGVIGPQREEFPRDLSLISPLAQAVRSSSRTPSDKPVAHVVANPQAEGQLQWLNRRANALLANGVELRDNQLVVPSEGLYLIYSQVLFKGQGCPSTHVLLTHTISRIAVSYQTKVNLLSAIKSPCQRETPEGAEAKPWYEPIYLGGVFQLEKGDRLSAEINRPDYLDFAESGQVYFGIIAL

For `CCOc1cc(C(C)(C)C)ccc1C1COC(c2c(F)cccc2F)=N1` (stereo not given), the AC50 was 33 µM (active) in assay [1]; 14.8 µM (active) in assay [2]; 27.1 µM (active) in assay [3]; 29.2 µM (active) with CD40, CD40 (gene 958) [4]; 33.2 µM (active) in assay [5]; 26 µM (active) in assay [6]. The half-maximal activity concentration (AC50) was 26.2 µM (active) in [7]; 30.5 µM (active) in assay [8]; 33.4 µM (active) in assay [9]; 32.1 µM (active) in [10]; 20.9 µM (active) in assay [11]; 36.8 µM (active) in [12]. For the same molecule, the AC50 is 30.4 µM (active) in assay [13]; 31.4 µM (active) in [14]; 15.8 µM (active) with CD40, CD40 (gene 958) [15]; 20.5 µM (active) in the assay with CD69, CD69 (gene 969); 28.5 µM (active) in assay [16]; 16.5 µM (active) in assay [17].
As for `N#Cc1c(Cl)cccc1Cl`, the outcome is “inactive” in assay [1]; “inactive” in assay [2]; “inactive” in assay [3]; “inactive” with CD40, CD40 (gene 958) [4]; “inactive” in assay [6]; “inactive” in assay [7]. Also, the outcome in assay [8], in assay [9], in assay [10], in assay [11], in assay [12] and in assay [13] was inactive. The outcome was “inactive” in [14]; “inactive” with CD38, CD38 (gene 952); “inactive” with CD40, CD40 (gene 958) [15]; “inactive” in assay [16]; “inactive” in [17]. In [5], the half-maximal activity concentration (AC50) is 0.0841 µM (active).
Consider `Cn1c(-c2ccccc2)cc(-c2ccccc2)[n+]1C`, for which the outcome in [1] is “inactive”; in [2], “inactive”; with CD40, CD40 (gene 958) [4], “inactive”; in assay [5] it was “inactive”; in [6] it was “inactive”; in assay [7], “inactive”. In addition, the result in assay [8], in [9], in assay [10], in assay [11], in assay [12] and in [13] was inactive. Also, in assay [14], the result was inactive. Also, the AC50 in assay [3] is 12 µM (active); with CD40, CD40 (gene 958) [15] it was 7.51 µM (active); in [16], 5.52 µM (active); in [17], 4.84 µM (active).
Turning to `OC(c1ccc(Cl)cc1)(c1ccc(Cl)cc1)C(Cl)(Cl)Cl`, the AC50 was 9.69 µM (active) in assay [1]; 7.26 µM (active) in assay [2]; 7.28 µM (active) in [3]; 30.5 µM (active) with CD40, CD40 (gene 958) [4]; 30.9 µM (active) in assay [5]; 30.6 µM (active) in [6]. Besides, the AC50 was 27.4 µM (active) in [8]; 30.6 µM (active) in assay [9]; 17.5 µM (active) in assay [10]; 29.5 µM (active) in assay [11]; 20 µM (active) in assay [12]; 30.8 µM (active) in assay [13]. Moreover, the AC50 in assay [14] is 29.3 µM (active); with CD40, CD40 (gene 958) [15] it was 29.9 µM (active); in the assay with CD69, CD69 (gene 969), 30 µM (active); in assay [16] it was 30.7 µM (active); in assay [17], 27.2 µM (active).

As a reminder, the AC50 is the concentration giving half of the maximal activity seen.
